Columns and labels:
Settings in all cases: concentration: 1 μM,replicates: in singlicate; n = 1
LCK = system: LCK
LIMK1 = system: LIMK1
LIMK2 = system: LIMK2
LKB1 = system: T1, LKB1
T1 construct: gene STK11

LOK = system: T2, LOK
T2 construct: gene STK10

LRRK2 = system: LRRK2
LTK = system: LTK
LYN = system: LYN
LZK = system: T3, LZK
T3 construct: gene MAP3K13

MAK = system: MAK
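Note: KINOMEscan kinase panel screen.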

| SMILES | %Inh (LCK) | %Inh (LIMK1) | %Inh (LIMK2) | %Inh (LKB1) | %Inh (LOK) | %Inh (LRRK2) | %Inh (LTK) | %Inh (LYN) | %Inh (LZK) | %Inh (MAK) |
| --- | --- | --- | --- | --- | --- | --- | --- | --- | --- | --- |
| CC(=O)Nc1nc2cnc(Nc3cc(NC(=O)c4cccc(CC(C)(C)C#N)c4)ccc3C)nc2s1 | 72% | 0% | 2% | 1% | 55% | 9% | 2% | 58% | 15% | 0% |
| Cn1cc(-c2cccc3c(N)c(C(N)=O)nnc23)cn1 | 5% | 2% | 7% | 0% | 15% | 57% | 29% | 12% | 0% | 0% |
| CN1CCN(CCCNc2nccc(-c3c(-c4ccc(F)cc4)nn4cc(C(N)=O)ccc34)n2)CC1 [GW622475] | 51% | 0% | 9% | 0% | 0% | 2% | 39% | 0% | 0% | 50% |
| Cc1n[nH]c2cc(Nc3ccnc(Nc4cccc(CN5CCOCC5)c4)n3)ccc12 [GW682569] | 71% | 9% | 5% | 17% | 0% | 0% | 1% | 25% | 31% | 20% |
| Cn1ccc2ncnc(Oc3ccc(NC(=O)Nc4cccc(C(F)(F)F)c4)c(Cl)c3)c21 | 79% | 0% | 0% | 11% | 99.9% | 0% | 56% | 63% | 0% | 28% |
| CN(c1ccc2c(c1)nc(NCc1ccc(F)cc1)n2C)c1ccnc(Nc2ccc(CS(C)(=O)=O)cc2)n1.Cl [GW813244] | 67% | 33% | 0% | 29% | 99.5% | 0% | 48% | 68% | 0% | 2% |
| CCNCC(Cc1ccccc1)NC(=O)c1cc(Br)c(-c2ccnc3[nH]ccc23)s1.Cl.Cl (stereo not shown) [GSK1383280] | 11% | 21% | 23% | 0% | 0% | 0% | 0% | 0% | 0% | 44% |
| CN1CCN(CCNc2nc3cc(Oc4ccc(NC(=O)Nc5cc(C(F)(F)F)ccc5F)cc4)ccc3[nH]2)CC1.Cl.Cl [GW768504] | 22% | 0% | 2% | 38% | 95.2% | 0% | 19% | 12% | 0% | 13% |
| COC(=O)c1cccc(NC(=O)NC2CCN(c3ccnc(NCc4ccc(F)cc4)n3)CC2)c1 [GSK1379860] | 4% | 4% | 0% | 0% | 0% | 8% | 0% | 0% | 0% | 28% |
| C[C@@H]1CNc2c(sc3ccc4nc(-c5ccncc5)ccc4c23)C(=O)N1 | 13% | 0% | 0% | 0% | 14% | 100% | 65% | 6% | 0% | 0% |
| CCCC(=O)Nc1n[nH]c2ncccc12 [SB-601436] | 14% | 0% | 0% | 0% | 3% | 0% | 4% | 0% | 0% | 7% |
| c1ccc(Oc2ccc(Nc3ccnc4ccc(-c5ccccn5)cc34)cc2)cc1 [GW407034] | 83% | 5% | 0% | 0% | 0% | 5% | 0% | 22% | 0% | 59% |
| OCCn1cc(-c2cnc3nnn(Cc4ccc5ncccc5c4)c3n2)cn1 | 0% | 0% | 0% | 3% | 18% | 0% | 8% | 0% | 0% | 0% |
| CS(=O)c1ccc(-c2coc3ccc(-c4n[nH]c(=O)o4)cc23)cc1 (stereo not shown) | 0% | 0% | 0% | 16% | 99.7% | 13% | 0% | 16% | 2% | 0% |
| COc1ccc(Nc2nccc(N3CCC(NC(=O)c4cccc(C#N)c4)C3)n2)cc1 (stereo not shown) [GSK1379730] | 23% | 0% | 0% | 2% | 0% | 31% | 0% | 0% | 0% | 26% |
| O=C(Nc1n[nH]c2cc(-c3ccco3)ccc12)C1CC1 [SB-737447] | 3% | 0% | 0% | 0% | 3% | 0% | 0% | 0% | 0% | 4% |
| O=C(Nc1ccccc1)c1cccc(Oc2ccc3nccn3n2)c1 | 13% | 12% | 23% | 0% | 7% | 0% | 20% | 4% | 0% | 32% |

| SMILES | %Inh (LCK) | %Inh (LIMK1) | %Inh (LIMK2) | %Inh (LKB1) | %Inh (LOK) | %Inh (LRRK2) | %Inh (LTK) | %Inh (LYN) | %Inh (LZK) | %Inh (MAK) |
| --- | --- | --- | --- | --- | --- | --- | --- | --- | --- | --- |
| NC(=O)Nc1sc(-c2ccc(F)cc2)cc1C(N)=O [GW789449] | 32% | 3% | 24% | 0% | 22% | 0% | 35% | 0% | 0% | 0% |
| Cn1ccc2ncnc(Oc3ccc(NC(=O)Nc4ccnc(C(F)(F)F)c4)c(Cl)c3)c21 | 0% | 16% | 0% | 8% | 94% | 0% | 100% | 6% | 7% | 5% |
| O=C(Nc1cccc(C(F)(F)F)c1)c1cccc(Oc2ccc3nccn3n2)c1 | 63% | 0% | 8% | 0% | 24% | 0% | 45% | 37% | 20% | 0% |
| Nc1nccc(-c2ccc3c(N)n[nH]c3c2)n1 [GSK1034945] | 0% | 0% | 12% | 4% | 0% | 0% | 8% | 0% | 0% | 81% |
| CS(=O)(=O)c1cccc(CNc2nc(Nc3ccc4c(c3)[C@@H]3C[C@@H]4CNC3=O)ncc2C(F)(F)F)c1 | 0% | 0% | 0% | 12% | 81% | 72% | 5% | 25% | 0% | 0% |
| C[C@@H](Oc1cc(-n2cnc3cc(-c4ccncc4)ccc32)sc1C(N)=O)c1ccccc1Cl [GSK479719] | 54% | 31% | 0% | 0% | 99.8% | 4% | 0% | 0% | 0% | 0% |
| Cl.Cl.NC[C@H](CC1CCCCC1)NC(=O)c1ccc(-c2ccnc3[nH]ccc23)s1 [GSK1581428] | 37% | 0% | 0% | 50% | 31% | 49% | 0% | 0% | 0% | 0% |
| FC(F)(F)c1cc(Br)cc(Nc2nccc(-c3cnn4ncccc34)n2)c1 [GW810578] | 4% | 0% | 0% | 14% | 25% | 58% | 18% | 8% | 0% | 55% |
| O=C(Nc1cccc(Oc2ccc3nccn3n2)c1)Nc1cccc(C(F)(F)F)c1 | 71% | 0% | 25% | 0% | 64% | 21% | 0% | 42% | 0% | 38% |
| O=C(NOCC1CC1)c1cc(Br)c(F)c(F)c1Nc1ccc(I)cc1Cl | 0% | 0% | 0% | 7% | 2% | 0% | 0% | 9% | 9% | 37% |
| Cn1ccc2ncnc(Oc3ccc(NC(=O)Nc4cc(C(C)(C)C)on4)c(Cl)c3)c21 | 98.2% | 13% | 17% | 0% | 99.9% | 3% | 39% | 95.4% | 0% | 0% |
| COc1cccc(C2=C(Nc3cccc(Cl)c3)C(=O)NC2=O)c1 [SB-341556] | 15% | 67% | 0% | 0% | 9% | 83% | 86% | 0% | 0% | 0% |
| CN(c1cccc(CNc2nc(Nc3ccc4c(c3)CC(=O)N4)ncc2C(F)(F)F)c1)S(C)(=O)=O | 42% | 0% | 0% | 5% | 0% | 18% | 60% | 18% | 0% | 0% |
| Cl.Nc1n[nH]c2cc(-c3ccccn3)ccc12 [GSK2189892] | 12% | 0% | 0% | 12% | 0% | 0% | 0% | 0% | 0% | 29% |
| N#Cc1cccc(C(=O)NC2CCN(c3ccnc(Nc4ccc(F)cc4)n3)C2)c1 (stereo not shown) [GSK1379708] | 22% | 0% | 0% | 0% | 0% | 0% | 0% | 0% | 0% | 18% |
| CNC(=O)c1ccccc1Nc1nc(Nc2cccc(CS(C)(=O)=O)c2)ncc1C.O=CO [GSK1520489] | 99.8% | 47% | 0% | 0% | 99.8% | 90% | 89% | 95.1% | 97.3% | 0% |
| Cc1ccc(C(=O)Nc2ccc(Oc3ccc4nc(NC(=O)C5CC5)cn4c3)c(F)c2)c(=O)n1-c1ccccc1 | 99.2% | 42% | 21% | 34% | 99.9% | 0% | 38% | 57% | 0% | 0% |

Source: publication PMC5540273 (PLoS ONE, 2017)
